Reference: the supplement of paper PMC6658780
Where a name gives a salt, the structure may show the parent alone. ± gives the standard deviation of the averaged measurements.

Assays:
[1] = test system: Klebsiella pneumoniae KPC-119; experiment: percent growth inhibition of drug alone vs DMSO control; higher = more growth inhibition; conditions: antibiotic (0.125x MIC): none (0.1% DMSO)
[2] = test system: Klebsiella pneumoniae NCTC-13439; experiment: as above; conditions: antibiotic (0.125x MIC): none (0.1% DMSO)
[3] = test system: Klebsiella pneumoniae KPC-119; experiment: percent growth inhibition of drug + antibiotic vs DMSO control; higher = more growth inhibition
[4] = test system: Klebsiella pneumoniae NCTC-13439; experiment: as above; conditions: antibiotic (0.125x MIC): tigecycline; 7 µM
[5] = antibiotic (0.125x MIC): colistin, 20 µM
[6] = antibiotic (0.125x MIC): colistin, 7 µM

O=C([O-])c1ccccc1-c1c2cc(Br)c(=O)cc-2oc2[c]([Hg+])c([O-])c(Br)cc12.[Na+].[Na+].[OH-] [Merbromin]
percent growth inhibition of drug alone ([1]; 7 µM): 1.39 ± 0.87% | percent growth inhibition of drug alone ([1]; 20 µM): 7.86 ± 1.4% | percent growth inhibition of drug alone ([2]; 7 µM): -0.236 ± 1.4% | percent growth inhibition of drug alone ([2]; 20 µM): 15.7 ± 0.91% | percent growth inhibition ([3]; antibiotic (0.125x MIC): gentamicin, 7 µM): 2.44 ± 4% | percent growth inhibition ([3]; antibiotic (0.125x MIC): meropenem, 20 µM): 99.619 ± 0.036% | percent growth inhibition [4]: -5.98 ± 14%

C[N+]1([O-])[C@@H]2C[C@@H](OC(=O)[C@H](CO)c3ccccc3)C[C@H]1[C@@H]1O[C@@H]12 (stereo partly drawn) [Scopolamin-N-oxide hydrobromide]
percent growth inhibition of drug alone ([1]; 7 µM): -1.08 ± 2.3% | percent growth inhibition of drug alone ([1]; 20 µM): -2.41 ± 3.1% | percent growth inhibition [3, 5]: 7.85 ± 0.11%

C#CCN(C)[C@H](C)Cc1ccccc1 [Selegiline hydrochloride]
percent growth inhibition of drug alone ([1]; 7 µM): -1.33 ± 2.5% | percent growth inhibition of drug alone ([1]; 20 µM): 0.878 ± 0.49% | percent growth inhibition [3, 5]: 4.23 ± 6.9%

CCn1cc(C(=O)O)c(=O)c2cc3c(cc21)OCO3 [Oxolinic acid]
percent growth inhibition of drug alone ([1]; 7 µM): 6.34 ± 3% | percent growth inhibition of drug alone ([1]; 20 µM): 16.3 ± 9.5% | percent growth inhibition [3, 6]: 37.9 ± 7.2% | percent growth inhibition [3, 5]: 100.2 ± 0.18%

C[C@]12CC[C@H](O)C[C@@H]1CC[C@@H]1[C@@H]2CC[C@]2(C)C(=O)CC[C@@H]12 [Epiandrosterone]
percent growth inhibition of drug alone ([1]; 7 µM): 0.561 ± 2% | percent growth inhibition of drug alone ([1]; 20 µM): -1.04 ± 0.09% | percent growth inhibition [3, 6]: -6.74 ± 2.2%

C=CCN1CC[C@]23c4c5ccc(O)c4O[C@H]2C(=O)CC[C@@]3(O)[C@H]1C5 [Naloxone hydrochloride]
percent growth inhibition of drug alone ([1]; 7 µM): -0.923 ± 1.2% | percent growth inhibition of drug alone ([1]; 20 µM): 0.247 ± 1.1% | percent growth inhibition [3, 5]: -10.2 ± 2.5%
